# According to PubChem BioAssay (NCATS):
# Several values for one entry are separate records, joined by “and”; a condition that tells them apart may be missing. Equal values may be shown once. Results filed as inconclusive are left out. Activity calls are given as the source filed them. The call rests on the fitted dose curve; in most records, active means well fitted cell-killing curve with a large enough effect; inconclusive means small, poorly fitted or top-dose-only effect; inactive means no such curve, though single readings can be large or run the other way.
# Assay: qHTS of pediatric cancer cell lines to identify multiple opportunities for drug repurposing: Confirmatory screen for BT-37 cells (AID 1347117); further: nearly all actives have a fitted effect of over 55% in size
# Settings: BT-37 pediatric cancer cells, viability; series mostly up to 45.9 µM; activity change, negative = cytotoxic: at the top concentration
# Text: Drug repurposing or repositioning has been offered as a strategy for drug development in oncology programs. This approach has special potential for childhood cancers and other rare or orphan diseases, where the expected return on new drug development has been a disincentive to pharmaceuticals.
# In this project we exploit the poly-pharmacology of drugs to discover new indications via phenotypic screening of a panel of 19 well-characterized cell lines derived from solid tumors seen in children and adolescents. The goal is to identify approved drugs with previously unrecognized anticancer properties that has the potential to reveal new mechanisms and biological processes involved in carcinogenesis or drug resistance. We employed a titration-based paradigm (quantitative high-throughput screening or qHTS), where all compounds were tested at multiple concentrations for their effect on cell viability. Concentration-response curves (CRCs) were derived directly from the primary screen, and both potency and efficacy values were used to identify compounds with robust bioactivity profiles. We screened the NIH Chemical Genomics Center (NCGC) Pharmaceutical Collection (NPC) and Mechanism Interrogation Plate (MIPE) small molecule collections of approved and investigational compounds against these cell lines; and measured metabolically active cells after 48 hours of compound treatment as a proxy for cell viability.
# Assay Submitter: Nathalia J. Martinez, National Center for Advancing Translational Sciences, National Institutes of Health, Rockville, MD, USA; email: natalia.martinez@nih.gov
# [1] Shen, M et al. Quantitative high-throughput phenotypic screening of pediatric cancer cell lines identifies multiple opportunities for drug repurposing. Oncotarget 2017 Dec 19;9(4):4758-4772. PMID 29435139.
# The cells were obtained from University of North Carolina (UNC), Pediatric Preclinical Testing Program (PPT), and Coriell Institute (CI).
# qHTS cell viability assay:
# Cells were assayed in growth media at a density of 500-1,000 cells/well. Five microliters of cells were dispensed into 1,536-well, white, solid-bottom, TC-treated plates (Greiner Bio One) using a multidrop dispenser and incubated at 37 degrees C, 5% CO2, under a humidified atmosphere for 5 hours. Twenty-three nanoliters of compounds and controls (neutral control DMSO or positive control bortezomib at final concentration of 2.3 µM) were subsequently transferred by Kalypsys pintool. For primary screens, the MIPE collection was tested at 11-point dilutions (final concentrations range from 0.78 nM to 46 µM) and the NPC collection at 8-point dilutions (final concentrations range from 0.59 nM to 46 µM). Compounds tested in follow-up screens were assayed at 11-point dilutions. Cells were incubated for 48 hours, followed by addition of 3 µL of CellTiter-Glo (Promega). After a 15 min incubation at room temperature, samples were analyzed for luminescence intensity using a ViewLux High-throughput CCD imager equipped with clear filters.
# Potency means the concentration at half of the fitted maximal effect.
SMILES,Potency,"activity change, negative = cytotoxic"
CCN(CC)C(=S)SSC(=S)N(CC)CC,414 nM (active),–
CC[C@]1(O)C[C@H]2CN(CCc3c([nH]c4ccccc34)[C@@](C(=O)OC)(c3cc4c(cc3OC)N(C=O)[C@H]3[C@@](O)(C(=O)OC)[C@H](OC(C)=O)[C@]5(CC)C=CCN6CC[C@]43[C@@H]65)C2)C1,14.7 nM (active) and 131 nM (active),–
Cc1cc(C2CCCCC2)n(O)c(=O)c1,2330 nM (active),–
c1cnc2cc3c(cc2n1)C1CNCC3C1,–,-1.5% (inactive)
CN(C)c1ccc2nc3ccc(=[N+](C)C)cc-3sc2c1,928 nM (active),–
Cc1ccc(Nc2nccc(N(C)c3ccc4c(C)n(C)nc4c3)n2)cc1S(N)(=O)=O,–,-28.9% (inactive)
CCCOc1ccc2nc(NC(=O)OC)[nH]c2c1,1310 nM (active),–
CC(C)C[C@H](NC(=O)[C@H](Cc1ccccc1)NC(=O)c1cnccn1)B(O)O,46.5 nM (active),–
O=C1c2c(O)cc(O)cc2OC(c2ccc(O)c(O)c2)C1O (stereo not drawn),–,-3.97% (inactive)
C=C(c1ccc(C(=O)O)cc1)c1cc2c(cc1C)C(C)(C)CCC2(C)C,–,-13.2% (inactive)
CCc1nc(N)nc(N)c1-c1ccc(Cl)cc1,5220 nM (active),–
CCN(CCO)CCCC(C)Nc1ccnc2cc(Cl)ccc12 (stereo not drawn),–,-8.37% (inactive)
CCOc1cc(CC(=O)N[C@@H](CC(C)C)c2ccccc2N2CCCCC2)ccc1C(=O)O,–,8.42% (inactive)
Clc1ccc(C(Cn2ccnc2)OCc2ccc(Sc3ccccc3)cc2)c(Cl)c1 (stereo not drawn),26100 nM (active),–
CCN(CC)CCOc1ccc(Nc2ncc3cc(-c4c(Cl)cccc4Cl)c(=O)n(C)c3n2)cc1,4650 nM (active),–
Oc1ccc(-c2nc(-c3ccc(F)cc3)c(-c3ccncc3)[nH]2)cc1,737 nM (active),–
Clc1ccc(C(Cn2ccnc2)OCc2ccsc2Cl)c(Cl)c1 (stereo not drawn),7370 nM (active),–
O=C(CCc1ccc(O)cc1)c1c(O)cc(O)cc1O,–,-4% (inactive)
CCCCc1ccc2nc(NC(=O)OC)[nH]c2c1,414 nM (active),–
CC1(C)C(=O)N(CCN2CCC(C(=O)c3ccc(F)cc3)CC2)c2ccccc21,–,-17.6% (inactive)
CN(C)c1ccc(O)c2c1C[C@H]1C[C@H]3[C@H](N(C)C)C(=O)C(C(N)=O)=C(O)[C@@]3(O)C(=O)C1=C2O,–,-16.3% (inactive)
CC(S)C(=O)NCC(=O)O (stereo not drawn),–,1.92% (inactive)
Nc1nc(Cl)nc2c1ncn2[C@H]1C[C@H](O)[C@@H](CO)O1,208 nM (active),–
